According to PubChem BioAssay (NCI):
About 79,000 compounds went through this panel and 15% of them were active in at least one assay; those are over-represented in the sample as a whole. Activity calls are given as the source filed them. No stated cut-off is given here; in the data, active means growth inhibition above about 70%; inactive means the rest.

Assays:
[1] = NCI Yeast Anticancer Drug Screen. Data for the rad52 strain (AID 147);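 further: 0% = growth of vehicle-treated control cultures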; settings: S. cerevisiae rad52 mutant growth inhibition, hits give high values
Method in brief: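 Here a repair-compromised yeast strain receives each compound; its growth is then quantified and normalised to vehicle-only controls.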

[2] = NCI Yeast Anticancer Drug Screen. Data for the wt1 strain (AID 149);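 further: 0% = growth of vehicle-treated wt1 cultures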; settings: S. cerevisiae wt1 strain (SPY 50644) growth inhibition, hits give high values
Method in brief: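 Measured: growth of wt1 yeast under compound versus vehicle treatment, reported as inhibition.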

[3] = NCI Yeast Anticancer Drug Screen. Data for the rad50EPP+ strain (AID 151);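 further: 0% = growth of vehicle-treated control cultures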; settings: S. cerevisiae rad50 mutant strain, hits give high values
Method in brief: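 Read-out is yeast growth inhibition relative to vehicle; cells used were the rad50EPP+ strain.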

[4] = NCI Yeast Anticancer Drug Screen. Data for the mgt1 strain (AID 153); settings: S. cerevisiae mgt1 mutant growth inhibition, hits give high values
Method in brief: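 Measured: inhibition of mgt1 yeast growth by compound, normalized to vehicle-treated cultures.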

[5] = NCI Yeast Anticancer Drug Screen. Data for the rad50 strain (AID 155);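 further: 0% = growth of vehicle-only cultures of the same strain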; settings: S. cerevisiae rad50 strain growth inhibition, hits give high values
Method in brief: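 Growth of the mutant yeast was measured after compound exposure and referenced to vehicle-treated cultures.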

[6] = NCI Yeast Anticancer Drug Screen. Data for the mec2-1 strain (AID 157); settings: S. cerevisiae mec2-1 strain, hits give high values
Method in brief: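 Using mec2-1 yeast: add compound, measure growth, express inhibition versus vehicle-treated cultures.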

[7] = NCI Yeast Anticancer Drug Screen. Data for the rad14 strain (AID 159);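 further: 0% = growth of vehicle-treated control cultures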; settings: S. cerevisiae rad14 strain growth inhibition, hits give high values
Method in brief: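 Here, inhibition of yeast growth was measured after compound exposure, using a strain with a genetic defect in DNA damage repair and vehicle-treated cultures as the reference.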

[8] = NCI Yeast Anticancer Drug Screen. Data for the sgs1 mgt1 strain (AID 161);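 further: 0% = growth of cultures given vehicle only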; settings: S. cerevisiae sgs1 mgt1 strain, hits give high values
Method in brief: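 Compounds are added to genetically altered yeast, and growth is compared with cultures given vehicle alone to give percent inhibition.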

[9] = NCI Yeast Anticancer Drug Screen. Data for the CLN2oe strain (AID 163);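 further: 0% = growth of vehicle-only control cultures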; settings: S. cerevisiae CLN2oe strain, hits give high values
Method in brief: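 Whole-cell yeast growth assay. A strain engineered for altered cell-cycle control received compound, and inhibition relative to vehicle-treated cultures was recorded.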

[10] = NCI Yeast Anticancer Drug Screen. Data for the cln2 rad14 strain (AID 165);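 further: 0% = growth equal to vehicle treated cultures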; settings: S. cerevisiae cln2 rad14 strain, hits give high values
Method in brief: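 Yeast strain cln2 rad14, bearing defects in cell cycle control and DNA repair, serves as the test system; values reflect growth inhibition compared with vehicle.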

[11] = NCI Yeast Anticancer Drug Screen. Data for the bub3 strain (AID 167); settings: S. cerevisiae bub3 mutant strain, hits give high values
Method in brief: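 Whole-cell yeast assay. The mutant strain was incubated with compounds, and growth inhibition was determined by comparison with vehicle-treated cells.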

[12] = NCI Yeast Anticancer Drug Screen. Data for the wt2 strain (AID 169);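 further: 0% = growth of vehicle-treated yeast cultures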; settings: S. cerevisiae wt2 strain growth inhibition, hits give high values
Method in brief: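 Treated yeast vs. vehicle-treated yeast: growth inhibition determined.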

[13] = NCI Yeast Anticancer Drug Screen. Data for the mlh1 strain (AID 171);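 further: 0% = growth of vehicle-treated control cultures of the same strain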; settings: S. cerevisiae mlh1 strain growth inhibition, hits give high values
Method in brief: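 A yeast strain with a defined genetic lesion serves as the test organism. Cultures receive compound or vehicle, and growth is measured.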

[14] = NCI Yeast Anticancer Drug Screen. Data for the sgs1 strain (AID 173);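 further: 0% = growth of vehicle-only control cultures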; settings: S. cerevisiae sgs1 mutant, hits give high values
Method in brief: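 A genetically defined yeast mutant is incubated with the test compound, and its growth is compared to that of the same strain given vehicle.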

[15] = NCI Yeast Anticancer Drug Screen. Data for the mlh1 rad18 strain (AID 175); settings: S. cerevisiae mlh1 rad18 strain growth inhibition, hits give high values
Method in brief: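 Steps: expose repair-defective yeast to compound; measure growth; express inhibition against vehicle-treated controls.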

[16] = NCI Yeast Anticancer Drug Screen. Data for the rad18 strain (AID 177); settings: S. cerevisiae rad18 mutant growth inhibition, hits give high values
Method in brief: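 Measured value is growth inhibition of a yeast strain bearing a DNA repair alteration, referenced to vehicle-treated cells.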

[17] = at 5.0 µM (retest, dose inferred, filed as 0.5)
[18] = at 50.0 µM (retest, dose inferred, filed as 5.0)

Measured: growth inhibition

O=[N+]([O-])c1ccc(-n2nc3ccc4c(no[n+]4[O-])c3[n+]2[O-])c([N+](=O)[O-])c1
inactive: [1]; at 1.2 µM 0% | [1]; at 3.7 µM 1% | [1]; at 11.0 µM 2% | [1]; at 33.0 µM 4% | [1]; at 100.0 µM 6% | [2]; at 1.2 µM -2% | [2]; at 3.7 µM -2% | [2]; at 11.0 µM -2% | [2]; at 33.0 µM 0% | [2]; at 100.0 µM 3% | [3]; at 1.2 µM 3% | [3]; at 3.7 µM 8% | [3]; at 11.0 µM 13% | [3]; at 33.0 µM 26% | [3]; at 100.0 µM 24% | [4]; at 1.2 µM -4% | [4]; at 3.7 µM -3% | [4]; at 11.0 µM 5% | [4]; at 33.0 µM -3% | [4]; at 100.0 µM -2% | [5]; at 1.2 µM -1% | [5]; at 3.7 µM 1% | [5]; [17] 20% | [5]; at 11.0 µM -5% | [5]; at 33.0 µM 6% | [5]; at 50.0 µM 30.4% | [5]; at 100.0 µM 4% | [6]; at 1.2 µM 3% | [6]; at 3.7 µM 0% | [6]; [17] 23% | [6]; at 11.0 µM 2% | [6]; at 33.0 µM 3% | [6]; at 50.0 µM 9.9% | [6]; at 100.0 µM 2% | [7]; at 1.2 µM -3% | [7]; at 3.7 µM -1% | [7]; at 11.0 µM 7% | [7]; at 33.0 µM 8% | [7]; at 100.0 µM 8% | [8]; [17] 16% | [9]; at 1.2 µM -1% | [9]; at 3.7 µM -5% | [9]; at 11.0 µM -6% | [9]; at 33.0 µM -2% | [9]; at 100.0 µM 2% | [10]; [17] 44% | [10]; at 50.0 µM 9.9% | [11]; at 1.2 µM -3% | [11]; at 3.7 µM 1% | [11]; [17] -14% | [11]; at 11.0 µM 10% | [11]; at 33.0 µM 8% | [11]; at 50.0 µM 66.7% | [11]; at 100.0 µM 9% | [12]; at 1.2 µM -8% | [12]; at 3.7 µM -3% | [12]; at 11.0 µM -2% | [12]; at 33.0 µM 2% | [12]; at 100.0 µM 3% | [13]; at 1.2 µM 0% | [13]; at 3.7 µM -4% | [13]; at 11.0 µM -3% | [13]; at 33.0 µM 1% | [13]; at 100.0 µM -5% | [14]; at 1.2 µM -1% | [14]; at 3.7 µM 1% | [14]; at 11.0 µM 3% | [14]; at 33.0 µM 4% | [14]; at 100.0 µM 6% | [15]; [17] 28% | [15]; at 50.0 µM -13.2% | [16]; at 1.2 µM -1% | [16]; at 3.7 µM 4% | [16]; at 11.0 µM 7% | [16]; at 33.0 µM 1% | [16]; at 100.0 µM 19%
active: [5]; [18] 98% | [6]; [18] 98% | [8]; [18] 97% | [8]; at 50.0 µM 70.5% | [10]; [18] 97% | [11]; [18] 96% | [15]; [18] 97%

CCNCC(=O)O[C@]1(CC)C(=O)OCc2c1cc1n(c2=O)Cc2cc3ccccc3nc2-1
active: [5]; [17] 72% | [5]; [18] 90% | [5]; at 50.0 µM 86% | [6]; [18] 73% | [6]; at 50.0 µM 76%
inactive: [1]; at 1.2 µM 38% | [1]; at 3.7 µM 28% | [1]; at 11.0 µM 20% | [1]; at 33.0 µM 19% | [1]; at 100.0 µM 16% | [2]; at 1.2 µM 19% | [2]; at 3.7 µM 12% | [2]; at 11.0 µM 13% | [2]; at 33.0 µM 2% | [2]; at 100.0 µM 4% | [3]; at 1.2 µM 35% | [3]; at 3.7 µM 25% | [3]; at 11.0 µM 9% | [3]; at 33.0 µM 2% | [3]; at 100.0 µM -11% | [4]; at 1.2 µM 22% | [4]; at 3.7 µM 33% | [4]; at 11.0 µM 26% | [4]; at 33.0 µM 18% | [4]; at 100.0 µM 23% | [5]; at 1.2 µM 22% | [5]; at 3.7 µM 15% | [5]; at 11.0 µM 17% | [5]; at 33.0 µM 10% | [5]; at 100.0 µM -6% | [6]; at 1.2 µM 35% | [6]; at 3.7 µM 19% | [6]; [17] 4% | [6]; at 11.0 µM 19% | [6]; at 33.0 µM 6% | [6]; at 100.0 µM 6% | [7]; at 1.2 µM 11% | [7]; at 3.7 µM 6% | [7]; at 11.0 µM -1% | [7]; at 33.0 µM 6% | [7]; at 100.0 µM 1% | [8]; [17] 31% | [8]; [18] 60% | [8]; at 50.0 µM 57.5% | [9]; at 1.2 µM 33% | [9]; at 3.7 µM 30% | [9]; at 11.0 µM 32% | [9]; at 33.0 µM 22% | [9]; at 100.0 µM 18% | [10]; [17] 15% | [10]; [18] 31% | [10]; at 50.0 µM 25.6% | [11]; at 1.2 µM 28% | [11]; at 3.7 µM 1% | [11]; [17] 7% | [11]; at 11.0 µM 14% | [11]; at 33.0 µM -2% | [11]; [18] 39% | [11]; at 50.0 µM 40.8% | [11]; at 100.0 µM -6%
